This note sets out measurements from PubChem BioAssay (EPA / NIEHS).

Each structure is given as a SMILES string. Records with an inconclusive call do not appear. The source made the active and inactive calls. Rule for the calls: active = hit-call score of the fitted dose curve at least 0.9, where 1 is the maximum; inconclusive = response in the unintended direction; inactive = score below 0.9.

Read-out in this test: glucuronosyltransferase (UGT1A1), UGT1A1 (gene 54658)
As to the kind of experiment: CLD_UGT1A1_24hr: CellzDirect (CLD) Gene Expression Assay for glucuronosyltransferase (UGT1A1) at 24 hours (AID 2283696). The method, then: CLD_24hr is a cell-based, multiplexed-readout assay that uses hepatocyte, a human liver primary cell, with measurements taken at 24 hours after chemical dosing in a 96-well plate.CLD_UGT1A1_24hr is one of 16 assay component(s) measured or calculated from the CLD_24hr assay. It is designed to make measurements of mRNA induction, a form of inducible reporter, as detected with chemiluminescence signals by Quantitative Nuclease Protection Assay (qNPA) technology.Data from the assay component CLD_UGT1A1_24hr was analyzed at the endpoint, CLD_UGT1A1_24hr, in the positive analysis fitting direction relative to DMSO as the negative control and baseline of activity. Using a type of inducible reporter, gain-of-signal activity can be used to understand changes in the reporter gene as they relate to the gene UGT1A1. Furthermore, this assay endpoint can be referred to as a primary readout. To generalize the intended target to other relatable targets, this assay endpoint is annotated to the transferase intended target family, where subfamily is glucuronosyltransferase.
Human hepatocyte cultures were treated daily for two consecutive days with fresh dosing solutions containing appropriate concentrations of the 320 ToxCast chemicals (chemical identities were blinded to CellzDirect and other ToxCast collaborators), vehicle control (0.2% DMSO), and positive control inducers as summarized in Table 1. Due to the large number of treatment groups and chemicals examined, the ToxCast chemicals were divided into two groups (spanning two independent cultures of hepatocytes from separate donor preparations (Hu778: ToxCast plates 1 and 2; Hu776: ToxCast plates 3 and 4). Each preparation of human hepatocyte cultures was treated with respective vehicle control, medium only control, set of six positive controls/reference chemicals for the five hepatic receptor pathways, and a subset of eight of the ToxCast chemicals (indoxacarb, pyrithiobac-sodium, norflurazon, cyhalofop-butyl, methomyl, thiram, acetochlor, and propiconazole). These replicate data, coupled with internal replicates designed within the blinded ToxCast chemical library, provided additional data to evaluate interindividual differences between hepatocyte preparations and their potential impact on chemical profiles.Cell morphology and integrity were evaluated using phase-contrast microscopy as an indicator of hepatocyte cell health (Tyson & Green, 1987). Cultures for each treatment group (i.e., media, vehicle [0.2% DMSO], positive control inducers [multiple concentrations], and the ToxCast chemicals [multiple concentrations]) were observed and cell morphology was assessed relative to vehicle control cultures at each harvest time point (0, 6, 24, or 48 h). […] Images were evaluated at the conclusion of the study to assess changes in cell integrity and account for the effects of chemical exposure on uncharacteristic changes in concentration-dependent gene expression profiles. The results from these determinations of apparent cytotoxicity were annotated (yes/no) alongside the corresponding qNPA data for reference.At the conclusion of each treatment period, hepatocyte cultures (96-well) were washed with 1 volume of HBSS, lysed by addition of 25 ul ArrayPlate lysis buffer (HTG, Tucson, AZ), and 70 ul/well of Denaturation Oil, denatured by incubation at 95C for 10 min, and frozen at approximately -70C until analysis by nuclease protection assay (qNPA) (Roberts et al., 2007). For qNPA analysis, cell lysates were thawed at 50C for approximately 30 min, qNPA probes were added, and samples were incubated at 95C for 10 min to begin the detection process by denaturing the target RNA, dissociating the duplexes and secondary structure hybridization. At the conclusion of the hybridization period, S1 nuclease reagent was added to each sample to digest all nonprotected nucleotides at 50C for 60-90 min. […]
As for `CCCN(CCC)c1c([N+](=O)[O-])cc(C(F)(F)F)cc1[N+](=O)[O-]`, the result was inactive. On to `CNC(=O)Oc1cccc(N=CN(C)C)c1`, for which the compound was classed as inactive.

In the case of `CC(C)N(C(=O)COc1nnc(C(F)(F)F)s1)c1ccc(F)cc1`, the call was inactive. As for `O=C1c2ccccc2C(=O)N1SC(Cl)(Cl)Cl`, the outcome was inactive. On the same count and under the same terms, in the case of `CCOCN(C(=O)CCl)c1c(C)cccc1CC` it was “inactive”.

`O=S1OCC2C(CO1)C1(Cl)C(Cl)=C(Cl)C2(Cl)C1(Cl)Cl` (stereo not given): the outcome was inactive. As for `CCC(C)(C)C(=O)OC1=C(c2ccc(Cl)cc2Cl)C(=O)OC12CCCCC2`, the compound was classed as inactive.

With `Cc1[nH]c(=O)n(C(C)(C)C)c(=O)c1Cl`, the compound was classed as inactive. The same measure, in the same setting: under `CNC(=O)Oc1ccccc1OC(C)C` stands “inactive”. Consider `COC(=O)c1ccccc1CS(=O)(=O)NC(=O)Nc1nc(OC)cc(OC)n1`, for which the call was inactive. Consider `COP(=O)(OC)OC=C(Cl)Cl`, for which the result was inactive. As to `C[C@H]1[C@H](c2ccc(Cl)cc2)SC(=O)N1C(=O)NC1CCCCC1`, the result was inactive. For the compound `COC(=O)c1ccccc1S(=O)(=O)NC(=O)N(C)c1nc(C)nc(OC)n1`, the result was inactive. On to `CCS(=O)(=O)c1cccnc1S(=O)(=O)NC(=O)Nc1nc(OC)cc(OC)n1`, for which the call was inactive. Take `COc1cc(OC)nc(NC(=O)NS(=O)(=O)c2cc(NC=O)ccc2C(=O)N(C)C)n1`: the compound was classed as inactive. Turning to `OCCOc1ccccc1`, the outcome was inactive. Same read-out and setting: under `CC1(C)C(C=C(Cl)Cl)C1C(=O)OC(C#N)c1ccc(F)c(Oc2ccccc2)c1` (stereo not given) stands “inactive”. Take `CC(C)OC(=O)Nc1cccc(Cl)c1`: the half-maximal activity concentration (AC50) is 20 µM (active).

In the case of `O=C(O)CCCOc1ccc(Cl)cc1Cl`, the compound was called inactive.

Take `Cc1cc(C)nc(NC(=O)NS(=O)(=O)c2ccccc2C(=O)OC2COC2)n1`: the result was inactive. Turning to `O=C(O)COc1ccc(Cl)cc1Cl`, the outcome was inactive. Regarding `C#CCN1C(=O)COc2cc(F)c(N3C(=O)C4=C(CCCC4)C3=O)cc21`, the result was inactive. Still for that read-out and setting: in the case of `CNC(=O)CSP(=S)(OC)OC` it was “inactive”; in that of `Clc1ccccc1-c1nnc(-c2ccccc2Cl)nn1`, “inactive”; in that of `COP(=S)(OC)Oc1ccc([N+](=O)[O-])cc1`, “inactive”. Regarding `COP(=S)(OC)Oc1ccc(SC)c(C)c1`, the result was inactive. For the compound `CCc1ccc(C(=O)NN(C(=O)c2cc(C)cc(C)c2)C(C)(C)C)cc1`, the AC50 is 4.06 µM (active). Take `CNC(=O)/C=C(\C)OP(=O)(OC)OC`: the result was inactive.

`ClC1C(Cl)C(Cl)C(Cl)C(Cl)C1Cl` (stereo not given): the compound was called inactive.

With `CC(C)(C)C(O)C(Oc1ccc(Cl)cc1)n1cncn1` (stereo not given), the AC50 was 6.66 µM (active). Regarding `CCOC1Oc2ccc(OS(C)(=O)=O)cc2C1(C)C` (stereo not given), the compound was classed as inactive. As to `O=[N+]([O-])/N=C1\NCCN1Cc1ccc(Cl)nc1`, the compound was called inactive.

In the case of `COC(=O)c1ccccc1S(=O)(=O)NC(=O)Nc1nc(C)nc(OC)n1`, the outcome was inactive. On the same count and under the same terms, in the case of `Oc1cc(Cl)ccc1Oc1ccc(Cl)cc1Cl` it was “inactive”; in that of `CN1CSC(=S)N(C)C1`, “inactive”. Consider `COc1nn(CSP(=S)(OC)OC)c(=O)s1`, for which the result was inactive. In the case of `O=C(NC(=O)c1c(F)cccc1F)Nc1ccc(OC(F)(F)C(F)OC(F)(F)F)c(Cl)c1` (stereo not given), the compound was called inactive. Turning to `O=[N+]([O-])c1c(Cl)c(Cl)c(Cl)c(Cl)c1Cl`, the compound was called inactive. Still for that read-out and setting: under `CCOc1nc(NC)nc(NC(=O)NS(=O)(=O)c2ccccc2C(=O)OC)n1` stands “inactive”; under `CCC(C)Nc1c([N+](=O)[O-])cc(C(C)(C)C)cc1[N+](=O)[O-]` (stereo not given), “inactive”.
